Results reported in PubChem BioAssay (NCATS).
Records with an inconclusive call do not appear. Entries that show only a call come without a potency. Calls of active or inactive are those of the source. Calls follow the shape of the dose curve; as a rule, active = well fitted curve in the direction sought with a large enough effect; inconclusive = small, poorly fitted or top-dose-only effect, or another doubt; inactive = no such curve, though single readings can be large; an effect the other way counts as inactive or inconclusive.

Assays:
[1] = MultiTox-Fluor Cytotoxicity Assay - LYMP1-002 - Live Cells (AID 955);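 also: cells exposed to compound for 16 hours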
In short: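 LYMP1-002 lymphoblastoid cells; 2500 cells/well; 16 hr compound exposure, 37 C; MultiTox-Fluor reagent 60 min RT; live-cell fluorescence Ex/Em=405/510; qHTS concentration-response, Hill-equation AC50; tetraoctylammonium bromide positive control.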

[2] = MultiTox-Fluor Cytotoxicity Assay - LYMP1-002 - Dead Cells (AID 960); also: nearly all actives have a fitted effect of over 60% in size
In short: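 Readout: fluorescence at 485/520 from cell-impermeant bis-AAF-R110 cleaved by proteases leaking from damaged cells. LYMP1-002 lymphoblastoid line, 16 hr compound treatment at 37 C, concentration-response in qHTS format; Hill-equation AC50 values.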

[3] = MultiTox-Fluor Cytotoxicity Assay - LYMP1-003 - Dead Cells (AID 961);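 also: cells exposed to compound for 16 h at 37 °C; nearly all actives have a fitted effect of over 70% in size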
In short: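 Acute toxicity is scored as increased dead-cell protease activity in human lymphoblastoid LYMP1-003 cells after 16 h compound exposure in complete culture medium. Activity is normalized to DMSO basal and 15 uM tetraoctylammonium bromide as full response.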

[4] = Cell Viability - LYMP1-003 - Assay at 40 hr (AID 964); also: nearly all actives have a fitted effect of over 60% in size
In short: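 LYMP1-003 lymphoblastoid cells, 2500/well; 5 hr preincubation, 40 hr compound exposure, 37 C; CellTiter-Glo 30 min RT; luminescence; Hill-fit AC50. Positive control tetraoctylammonium bromide.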

[5] = Cell Viability - LYMP2-003 (AID 965);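 also: cells exposed to compounds for 24 h before reading; nearly all actives have a fitted effect of over 50% in size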
In short: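 qHTS, human lymphoblastoid line, 2500 cells/well, complete medium. 24 h drug, 37 C. ATP-based luminescent readout; Hill-fit AC50.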

[6] = Cell Viability - LYMP2-004 (AID 966); also: nearly all actives have a fitted effect of over 65% in size
In short: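 Luminescent ATP read-out (CellTiter-Glo, 30 min RT) after 24 hr compound exposure at 37 C; 2500 lymphoblastoid cells/well, complete medium. Decrease in ATP = cytotoxicity; AC50 from standard Hill model.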

[7] = Cell Viability - LYMP2-005 (AID 967)
In short: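 Luciferase-based ATP quantitation served as the viability measure in human lymphoblastoid LYMP2-005 cells exposed to test compounds for 24 h at 37 C in complete culture medium. Potency (AC50) was obtained by fitting concentration-response curves with the Hill equation.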

[8] = Cell Viability - LYMP2-009 (AID 968); also: nearly all actives have a fitted effect of over 55% in size
[9] = Cell Viability - LYMP2-011 (AID 969); also: nearly all actives have a fitted effect of over 60% in size
In short: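 Luminescent ATP read-out (CellTiter-Glo, 30 min RT) after 24 hr compound exposure at 37 C in human lymphoblastoid cells, 2500 cells/well. Decreasing ATP indicates cytotoxicity; AC50 from standard Hill fit.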

[10] = Cell Viability - LYMP2-017 (AID 972); also: nearly all actives have a fitted effect of over 55% in size
In short: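 Luminescent ATP read-out (CellTiter-Glo, 30 min RT) reports viable cell number. Cells: human lymphoblastoid line, 2500 per well, 5 hr preincubation, 24 hr compound exposure at 37 C. AC50 is derived from qHTS concentration-response data using the standard Hill model.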
Potency is read from the fitted curve at half-maximal effect.

SMILES	Potency [1]	Potency [2]	Potency [3]	Potency [4]	Potency [5]	Potency [6]	Potency [7]	Potency [8]	Potency [9]	Potency [10]
COc1cc(C=O)ccc1O	inactive	inactive	inactive	inactive	inactive	inactive	inactive	inactive	inactive	inactive
Brc1ccccc1-c1ccccc1	inactive	inactive	inactive	inactive	inactive	inactive	inactive	inactive	inactive	inactive
CC(C)(C)c1ccc(O)c(O)c1	inactive	inactive		25.1 µM (active)	50.1 µM (active)			39.8 µM (active)		39.8 µM (active)
Oc1ccccc1	inactive	inactive	inactive	inactive	inactive	inactive	inactive	inactive	inactive	inactive
Cc1cc(C(C)(C)C)c(O)c(C(C)(C)C)c1	inactive		inactive	inactive	inactive	inactive	inactive	inactive	inactive	inactive
CCCC(=O)c1cc(O)c(O)cc1O	inactive	inactive	inactive				inactive	inactive	inactive	
Nc1c2ccccc2nc2ccccc12	inactive	7.94 µM (active)	15.8 µM (active)	20 µM (active)	25.1 µM (active)	12.6 µM (active)		10 µM (active)	12.6 µM (active)	15.8 µM (active)
O=C(Oc1ccccc1)c1ccccc1O	inactive	inactive	inactive	inactive	inactive	inactive	inactive	inactive	inactive	inactive
C1=CC2C3C=CC(C3)C2C1 (stereo not drawn)	inactive	inactive	inactive	inactive	inactive		inactive	inactive	inactive	inactive
c1ccc2occc2c1	inactive	inactive	inactive	inactive	inactive	inactive	inactive	inactive	inactive	inactive
Cc1ccc(O)cc1	inactive		inactive	inactive	inactive	inactive	inactive	inactive	inactive	inactive
CCCCCCCCCCCCCCCC[n+]1ccccc1	12.6 µM (active)	10 µM (active)		10 µM (active)	31.6 µM (active)		15.8 µM (active)	15.8 µM (active)	20 µM (active)	25.1 µM (active)
Nc1cccc2c(N)cccc12	inactive	inactive	inactive	inactive	inactive	inactive	inactive	inactive	inactive	inactive
O=C(NO)c1ccccc1	inactive	inactive	inactive	inactive	inactive	inactive	inactive	inactive	inactive	inactive
CCCCC(CC)COC(=O)c1ccccc1C(=O)O (stereo not drawn)	inactive	inactive	inactive	inactive	inactive	inactive	inactive	inactive	inactive	inactive
CC(C)(c1ccc(O)cc1)c1ccc(O)cc1	inactive	inactive	inactive	inactive	inactive	inactive	inactive	inactive	inactive	inactive
Nc1ccc(O)cc1	25.1 µM (active)	31.6 µM (active)	50.1 µM (active)	39.8 µM (active)	25.1 µM (active)	25.1 µM (active)	25.1 µM (active)	31.6 µM (active)	39.8 µM (active)	39.8 µM (active)
CC(C)C(C)(C)C(C)(C)C(C)(C)S	inactive		inactive	inactive	inactive	inactive		inactive	inactive	inactive
CC(=O)OC/C=C(C)/C=C/C=C(C)/C=C/C1=C(C)CCCC1(C)C	inactive	inactive	inactive							50.1 µM (active)
O=C(c1ccccc1)c1ccccc1	inactive	inactive	inactive	inactive	inactive	inactive	inactive	inactive	inactive	inactive
OCc1c[nH]c2ccccc12	inactive	inactive	inactive	inactive	inactive	inactive	inactive	inactive	inactive	inactive
